Results from PubChem BioAssay AID624330 (Southern Research Specialized Biocontainment Screening …, 2012).
Hit rate of the full screen: of about 340,000 compounds, about 2,100 (0.62%) were called active.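 How the source made its calls: active means first-screen hits whose inhibition reached a set limit at any dose in the follow-up dose series; inconclusive means inhibition above the set first-screen limit but never retested; inactive means the rest.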 These entries were drawn from the full list. Potency and affinity values are given separately.

What follows are compounds tested against Rac GTPase-activating protein 1 (Homo sapiens) (UniProt Q9H0H5) (assay: MgcRacGAP GTPase-activating activity inhibitors, confirmation, biochemical, ADP Hunter fluorescence, primary and confirmatory (AID 624330;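 further: fluorescence reports GDP produced by GAP-driven GTP hydrolysis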)). Settings: MgcRacGAP-stimulated Rac1 GTP hydrolysis, at 30 µM, stronger effect = higher value, GST-tagged Rac1 F28L mutant substrate.
Rac GTPase-activating protein 1 (Homo sapiens), sequence (Q9H0H5 whole entry, looked up): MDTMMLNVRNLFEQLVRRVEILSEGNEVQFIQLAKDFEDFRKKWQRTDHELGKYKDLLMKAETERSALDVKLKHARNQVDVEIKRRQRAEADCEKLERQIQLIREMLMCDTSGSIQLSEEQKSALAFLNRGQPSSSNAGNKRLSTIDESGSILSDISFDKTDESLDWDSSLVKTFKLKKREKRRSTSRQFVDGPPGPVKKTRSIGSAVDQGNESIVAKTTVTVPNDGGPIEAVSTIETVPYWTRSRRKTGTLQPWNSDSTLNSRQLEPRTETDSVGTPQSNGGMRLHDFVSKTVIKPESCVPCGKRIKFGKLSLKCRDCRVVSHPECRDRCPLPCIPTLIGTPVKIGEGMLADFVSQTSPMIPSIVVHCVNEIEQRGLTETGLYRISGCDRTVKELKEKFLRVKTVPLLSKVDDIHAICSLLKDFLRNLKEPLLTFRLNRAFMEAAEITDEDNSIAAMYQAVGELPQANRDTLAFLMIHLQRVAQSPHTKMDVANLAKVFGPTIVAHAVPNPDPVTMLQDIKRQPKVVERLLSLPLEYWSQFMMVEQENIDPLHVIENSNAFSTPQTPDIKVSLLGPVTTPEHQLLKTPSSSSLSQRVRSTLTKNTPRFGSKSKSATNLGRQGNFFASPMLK

inhibition, inactive:
CC(C)N1CCN(Cc2coc3ccccc3c2=O)CC1CCO (stereo not given) 10.3%
O=C(CSc1nc(=O)n2ccccc2n1)NCCc1ccccc1 4.62%
NC(=O)CC(NC(=O)c1cccc(Br)c1)c1ccc(N2CCN(c3ccccn3)CC2)c([N+](=O)[O-])c1 (stereo not given) 5.09%
COc1ccccc1/C=C/C(=O)c1cc(Br)ccc1OC(=O)c1ccco1 8.54%
CC(C)CC(O)(CC(C)C)C(=O)NNc1ccccc1 11.2%
CCOC(=O)c1nc(Nc2ccccc2)c2ccccc2n1 -2.22%
CCOC(=O)c1nc(Nc2ccc(C)cc2)c2ccccc2n1 4.57%
CCN(CC(=O)Nc1ccccc1OC)C(=O)COc1ccc(C#N)cc1 2.59%
COc1ccccc1CN(C)CC(=O)Nc1ccc(Cl)cc1C(F)(F)F 18.9%
COc1ccc(CN(C)CC(=O)Nc2ccccc2C(F)(F)F)c(OC)c1 24.5%
COc1ccc(CCN=C(N)NS(=O)(=O)c2ccc(F)cc2)cc1OC 7.56%
CCC(=O)NC(=S)Nc1ccc(NC(=O)c2cccnc2)cc1 -1.6%
Cc1cc2ccccc2n2c(SCC(=O)NCc3cccs3)nnc12 -2.11%
C[C@H](CO)N1C[C@H](C)[C@@H](CN(C)S(=O)(=O)c2cccc(C#N)c2)OCc2cn(nn2)CCCC1=O 13.9%
NS(=O)(=O)c1ccc(-c2ccc(C=C3C(=O)c4ccccc4C3=O)o2)cc1 2.34%
NS(=O)(=O)c1ccc(-c2ccc(/C=C3\C(=O)Nc4cc(Cl)ccc43)o2)cc1 6.45%
CSc1ccccc1NC(=O)C1CCCN(S(C)(=O)=O)C1 (stereo not given) -1.03%
C=CCNC(=S)Nc1cccc(NC(=S)NCC=C)c1 6.56%
C=CCNC(=S)Nc1ccc(Cl)cc1 3.44%
CCCCn1c(CCNC(=O)c2cccs2)nc2ccccc21 -1.35%
COc1cccc(/C=N/NC(=O)c2cccc(N3CCCC3=O)c2)c1 4.11%
COc1ccc(/C=N/NC(=O)c2ccc(N3CCCC3=O)cc2)cc1 7.42%
COc1cccc(/C=N/NC(=O)c2ccc(N3CCCC3=O)cc2)c1 7.68%
COc1ccc(O)c(/C=N/NC(=O)c2cccc(N3CCCC3=O)c2)c1 3.65%
CCN(CCO)C(=O)CC1C(=O)NCCN1Cc1c(F)cccc1Cl (stereo not given) 9.19%
CN(Cc1cccc(F)c1)C(=O)CSc1nnc(C2CC2)n1C1CC1 7.8%
CCOc1cc(C(=O)NCC(C)CN(C)C)cc(OCC)c1OCC (stereo not given) 1.39%
Cc1ccc(NS(=O)(=O)c2ccc(C)c(NC(=O)c3ccc(S(=O)(=O)N4CCCCCC4)cc3)c2)c(C)c1 11.6%
COc1ccc(CN2CCN(CC(=O)Nc3ccccc3C(=O)NC3CC3)CC2)cc1F 6.52%
CCCN(CCO)Cc1ccc2ccccc2c1 3.4%
CN(C)C(=O)CCc1ccc2c3c([nH]c2c1)[C@]1(C)[C@@H](C(=O)N2CCCCC2)C[C@H](CC(=O)NCc2cccc(C(F)(F)F)c2)C(=O)N1CC3 4.55%
CCOC(=O)CSC1=NC(=O)/C(=C/c2ccc(Br)cc2)S1 19.4%
CCOC(=O)CSC1=NC(=O)/C(=C/c2ccc(OC)cc2)S1 16.1%
CCN1C[C@@H]2[C@@H]3C(=O)N(Cc4ccccc4)C(=O)[C@@H]3[C@](Cc3ccccc3)(C1=O)N2C(=O)c1ccc(Cl)cc1 6.26%
COc1ccc(C(=O)CC(=O)C(=O)Nc2ccc(OC)c(Cl)c2)cc1 5.32%
CN(C(=O)CCc1nc(-c2ccccc2F)no1)c1ccccc1 -0.78%
N#CC(C#N)=C1C=CC=CN1/C(=C\c1ccccc1Cl)C(=O)c1ccccc1 17.8%
COc1ccc(C(=O)/C(=C\c2ccco2)N2C=CC=CC2=C(C#N)C#N)cc1 4.05%
N#CC(C#N)=C1C=CC=CN1/C(=C\c1ccco1)C(=O)c1ccc(-c2ccccc2)cc1 15.6%
N#CC(C#N)=C1C=CC=CN1/C(=C\c1ccco1)C(=O)c1ccccc1 16.7%
CCCCN(C(=O)c1cc(CN2C(=O)c3ccccc3C2=O)ccc1OC)c1c(N)n(CC(C)C)c(=O)[nH]c1=O 3.78%
O=C(Nc1cccc(Cl)c1Cl)C1CCN(c2ncccn2)CC1 7.84%
CCOC(=O)C(Cc1ccccc1)C(=O)Nc1cccc(C)c1 (stereo not given) 1.33%
CCOC(=O)C(Cc1ccccc1)C(=O)Nc1ccc(NC(=O)C(Cc2ccccc2)C(=O)OCC)cc1 (stereo not given) 4.48%
CC(=O)c1cccc(NC(=O)CSC(=O)c2ccccc2)c1 7.67%
CCCCc1ccc(NC(=O)C2CCCC2)cc1 -0.66%
CCN(CC)c1ccc(NC(=S)NC(=O)C2CCC2)cc1 18%
CCN(CC)c1ccc(NC(=O)Nc2ccc(C(C)=O)cc2)cc1 10.2%
NC(=O)c1ccc(NC(=O)CSC(=O)c2ccccc2)cc1 8.91%
CCN(CC)c1ccc(/C=N/NC(=O)Nc2ccccc2)cc1 28.4%
COC(=O)c1cc(OC)c(OC)cc1NC(=O)CCCCCN1C(=O)CCC1=O 5.93%
COc1ccc(CCC(=O)Nc2ccc(Cn3ccnc3)cc2)cc1 6.46%
Cn1c(CCc2ccccc2)n[nH]c1=S 4.25%
C=CCOCCN(CC)CC 6.71%
CC#CCCCC(=O)Nc1ccccc1C(=O)O 6.9%
CCCn1c(SCCc2ccccc2)nc2c1c(=O)[nH]c(=O)n2C -2.73%
CCOc1ccc(NC(=O)COc2ccc(-n3cnnn3)cc2)cc1 6.31%
CCN(CC)c1ccc(/C=N/NC(=O)c2ccc(Br)o2)cc1 14.9%
COC(=O)Cc1ccc(NC(=O)c2ccc(Br)o2)cc1 18.8%
CCOC(=O)c1ccc(NC(=O)COc2ccc(-n3cnnn3)cc2)cc1 11.5%
